# Reference: PubChem BioAssay AID1942 (Johns Hopkins Ion Channel Center, 2009)
# Out of some 2,400 compounds screened, about 580 (24%) were called active.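 Rule for the calls: active = activity change at or above the mean plus 3 SD of buffer wells without dofetilide, per plate; inactive = the rest.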 These entries were drawn from the full list.
# Target: Potassium voltage-gated channel subfamily KQT member 2 (Rattus norvegicus) (UniProt O88943)
# Experiment: rat KCNQ2 channel activation by compounds alone, confirmation, counter-screen for hERG block protector project, cell-based, CHO, FluxOR thallium flux (AID 1942);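 note: normalized value minus buffer-control mean plus three SD of buffer wells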
# Details: CHO-KCNQ2 cells, FluxOR thallium flux fluorescence; at 10 µM; stronger effect = higher value
# Chain of Potassium voltage-gated channel subfamily KQT member 2 (Rattus norvegicus) (O88943 whole entry, looked up): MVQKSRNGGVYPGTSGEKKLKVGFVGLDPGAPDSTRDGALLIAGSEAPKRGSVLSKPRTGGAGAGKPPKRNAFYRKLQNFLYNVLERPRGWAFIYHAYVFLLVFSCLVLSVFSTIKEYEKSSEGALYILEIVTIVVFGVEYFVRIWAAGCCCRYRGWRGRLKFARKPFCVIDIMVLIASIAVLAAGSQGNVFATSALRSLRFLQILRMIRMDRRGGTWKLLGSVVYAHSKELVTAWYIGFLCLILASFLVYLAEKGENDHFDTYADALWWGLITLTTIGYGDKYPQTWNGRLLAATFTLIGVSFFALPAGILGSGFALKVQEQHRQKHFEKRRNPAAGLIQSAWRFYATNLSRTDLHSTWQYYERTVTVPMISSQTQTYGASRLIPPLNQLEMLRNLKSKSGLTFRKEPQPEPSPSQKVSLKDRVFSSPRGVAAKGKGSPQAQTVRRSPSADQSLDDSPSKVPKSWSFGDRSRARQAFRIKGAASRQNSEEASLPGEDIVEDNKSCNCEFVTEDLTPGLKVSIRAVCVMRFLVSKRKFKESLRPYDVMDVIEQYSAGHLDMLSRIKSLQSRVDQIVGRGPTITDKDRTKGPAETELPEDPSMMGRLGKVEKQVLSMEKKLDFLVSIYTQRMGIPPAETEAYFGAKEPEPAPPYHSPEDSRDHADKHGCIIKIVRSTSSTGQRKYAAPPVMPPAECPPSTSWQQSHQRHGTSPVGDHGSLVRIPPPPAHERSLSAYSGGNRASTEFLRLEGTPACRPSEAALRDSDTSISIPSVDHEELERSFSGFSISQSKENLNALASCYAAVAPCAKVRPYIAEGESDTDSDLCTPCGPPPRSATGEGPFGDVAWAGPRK
row,SMILES,"activity change, less the hit threshold"
1,Cc1nc(NC(=S)NC(=O)COc2ccc(Cl)cc2)ccc1Br,-19.1% (inactive)
2,Cc1c(C(=O)N/N=C/c2ccccn2)nnn1-c1nonc1N,-9.3% (inactive)
3,COc1ccc(Cc2c(O)nc(SCC(C)C)[nH]c2=O)cc1,-20.7% (inactive)
4,Cc1cccc(C)c1NC(=O)Cn1cnc2c(=O)n(C)c(=O)n(C)c21,-15.2% (inactive)
5,COc1ccc(/C=C/C(=O)NC(=S)NNC(=O)c2cccs2)cc1,-21.3% (inactive)
6,C=CCn1c2ccccc2c(=O)c2cc(C#Cc3ccsc3)ccc21,-16% (inactive)
7,CCOC(=O)c1nnsc1NC(C)=O,-19.7% (inactive)
8,Cc1ccccc1Cn1nc(C)c(NC(=O)c2ccccc2)c1C,51.6% (active)
9,COC(=O)c1c(NC(=O)C(C)(C)C)csc1C,-9.2% (inactive)
10,O=C(NC1CCCCC1)c1ccc(COCC(F)(F)F)o1,-5% (inactive)
11,Cc1cccc(C(=O)NC(=S)NNC(=O)c2ccc(Cl)cc2)c1,-29% (inactive)
12,CCC1CCCCN1C(=S)NC(=O)c1cccs1 (stereo not given),-4.1% (inactive)
13,Cc1ccc(/C=N/NC(=O)c2cc(C)oc2C)o1,-17.8% (inactive)
14,Cc1[nH]c(=S)sc1Cc1ccc(Cl)c(Cl)c1,-16% (inactive)
15,CCCn1c(O)c(N=NC(=O)c2ccco2)c2ccccc21,86.7% (active)
16,C=CCOc1ccccc1/C=c1\sc2nc(=O)c(C)nn2c1=O,-17.3% (inactive)
17,Cc1ccc(-n2c(C)cc(C(=O)CN3CCOCC3)c2C)cc1,-12.8% (inactive)
18,COc1cc(/C=C2/C(=O)NN(c3ccccc3)C2=O)cc(Br)c1O,-17.5% (inactive)
19,COc1ccccc1NC1=C(NC(C)=O)C(=O)c2ccccc2C1=O,14.4% (active)
20,Fc1ccc(NC(=S)Nc2nccs2)cc1,1.8% (active)
21,O=C(NCc1ccco1)c1ccc(OCC2CCCO2)cc1 (stereo not given),-26.4% (inactive)
22,CCCc1nnc(NC(=O)CN2CCOCC2)s1,-18.7% (inactive)
23,Nc1ccc2c(c1)C(=O)C(=O)c1ccccc1-2,-3.9% (inactive)
24,Cc1ccccc1NC(=O)CSc1ccsc1[N+](=O)[O-],-24.3% (inactive)
25,Cn1c(O)c(N=Nc2nc(-c3ccccc3)cs2)c2ccccc21,67.2% (active)

row,SMILES,"activity change, less the hit threshold"
1,Oc1c(Br)cc(Br)cc1C=Nc1ccc2c(c1)OCCO2,-1.5% (inactive)
2,Cc1onc(-c2ccccc2)c1C(=O)NC(=S)Nc1sc2c(c1C#N)CCCC2,-12.6% (inactive)
3,COC(=O)CC1C(=O)NCCN1C(=S)NC(=O)c1sc2ccccc2c1Cl (stereo not given),-11.2% (inactive)
4,O=C(Nc1nnc(-c2ccc3c(c2)CCCC3)o1)C1COc2ccccc2O1 (stereo not given),4.3% (active)
5,S=c1nc[nH]c2c1sc1nc(N3CCOCC3)c3c(c12)CCCC3,43.5% (active)
6,CCCn1c(SCC(=O)Nc2nc(-c3ccc(OC)cc3)cs2)nc2c1c(=O)n(C)c(=O)n2C,-16.4% (inactive)
7,CC(=O)Nc1ccc2nc(NC(=O)c3ccc([N+](=O)[O-])o3)sc2c1,-16.8% (inactive)
8,CC(C)NC(=O)Nc1n[nH]c(Nc2ccc(Cl)cc2)n1,13.2% (active)
9,CN(Cc1cccc(C(F)(F)F)c1)Cc1nc(-c2cnccn2)no1,-21.7% (inactive)
10,O=C(NC(=S)Nc1nc(-c2cccc([N+](=O)[O-])c2)cs1)c1ccccc1Cl,-10.8% (inactive)
11,Cc1ccc(-c2nc(N)s[n+]2-c2ccccc2)cc1,11.3% (active)
12,N#Cc1ccccc1OCCN1C(=O)c2ccccc2C1=O,-7.5% (inactive)
13,CSc1nc(-c2ccco2)cc(C(F)(F)F)c1C#N,-9.1% (inactive)
14,Oc1oc(-c2cccc3ccccc23)nc1/C=N/c1nccs1,13.4% (active)
15,CCO/C=C1\N=C(c2ccc(F)cc2)OC1=O,-13.2% (inactive)
16,O=C(NC(=S)N1CCCc2ccccc21)c1ccccc1,-7.9% (inactive)
17,Oc1c(N=NC(=S)Nc2ccccc2F)c2ccccc2n1Cc1cccc(Cl)c1,-13% (inactive)
18,Cc1ccccc1-c1nnn(CC(=O)NCc2ccc3c(c2)OCO3)n1,-24.5% (inactive)
19,Cc1cc(C)c2nc(NC(=O)C3CCCO3)sc2c1 (stereo not given),-17% (inactive)
20,CC(C)Oc1cccc(C(=O)N2CCCC2)c1,-14% (inactive)
21,C=CCn1c(N2CCCCCC2)nc2c1c(=O)n(C)c(=O)n2C,-13.9% (inactive)
22,O=C(NC(=S)Nc1cccc(Cl)c1)c1cncc(Br)c1,-16.1% (inactive)
23,O=C(NCc1ccccc1)C(=O)Nc1nc(C23CC4CC(CC(C4)C2)C3)cs1,-21.1% (inactive)
24,CCCCC1C2=C(CCCC2=O)OC2=C1C(=O)CCC2,-25.6% (inactive)
25,O=C(COC(=O)c1ccc(Br)o1)NC1CCCCC1,-6% (inactive)

row,SMILES,"activity change, less the hit threshold"
1,COc1ccc(OCC(=O)NNC(=O)C(=O)Nc2cc(OC)ccc2OC)cc1,15.9% (active)
2,CN(C)c1oc(-c2ccccc2[N+](=O)[O-])nc1C#N,-6.7% (inactive)
3,Cc1cc(C)c(C(=O)c2ccc(C(=O)N3CCCCC3)cc2)c(C)c1,9.9% (active)
4,COc1ccc(/C=N/NC(=O)C(=O)N2CCCC2)cc1,-5% (inactive)
5,COc1cc(C2NC(=O)NC(C)=C2C(=O)OCC2CCCCC2)ccc1O (stereo not given),-7.2% (inactive)
6,NC(=O)C1CCN(C(=O)CCC(=O)c2ccc(F)cc2)CC1,-12.6% (inactive)
7,O=C(O)c1ccccc1NC(=O)C1CCN(S(=O)(=O)c2cccc3nsnc23)CC1,-7% (inactive)
8,COc1ccc(NC(=S)Nc2ccccn2)cc1,-16.1% (inactive)
9,Cc1ccc(-n2c(=O)c3cc4c(=O)n(-c5ccc(C)c(C)c5)c(=O)c4c(C(=O)c4ccc(C(=O)O)cc4)c3c2=O)cc1C,-9.5% (inactive)
10,Cc1ccc(C)c(/C=C/C(=O)c2ccccc(=O)c2O)c1,29.3% (active)
11,CC(NC(=O)NC1CCCCC1)c1ccc2c(c1)OCO2 (stereo not given),51% (active)
12,CC(C)(C)n1nnnc1C(c1cc2cc3c(cc2[nH]c1=O)OCCO3)N1CCSCC1 (stereo not given),-17.4% (inactive)
13,CN1C(=O)CSc2ccc(NC(=O)N3CCc4ccccc43)cc21,-21.5% (inactive)
14,Cc1cc2[nH]c(=O)c(=O)[nH]c2cc1S(=O)(=O)N1CCN(c2cccc(C)c2C)CC1,-10.5% (inactive)
15,O=C(c1n[nH]c2c1CCCC2)n1ccnc1,-12.7% (inactive)
16,Cc1ccc2nc(-c3ccccn3)cc(C(=O)NC3CCN(C)CC3)c2c1,-23.8% (inactive)
17,COc1ccc(C)cc1NC(=O)Nc1ccc(C(=O)N2CCCC2)cc1,-13.8% (inactive)
18,CC1=CC(=O)C(C(C)C)=CC1=NC(=O)c1ccc(C)cc1,-15.5% (inactive)
19,CC(C)(C)c1ccc(/C=N/NC(=S)Nc2cccnc2)cc1,-14% (inactive)
20,CCOC(=O)NC(=S)Nc1ccc(C(C)(C)C)cc1Br,2.1% (active)
21,N=c1sccn1CC(=O)Nc1ccccc1Cc1ccccc1,-16.3% (inactive)
22,COc1ccc2nc(-n3c(O)c(C4=c5ccccc5=NC4=O)[nH]c3=S)sc2c1,-16.8% (inactive)
23,COc1cccc(-c2cc(C(F)(F)F)nc(N3CCCCC3)n2)c1,-10.8% (inactive)
24,O=c1cc(-c2c(F)c(F)c(F)c(F)c2F)oc2ccccc12,12.2% (active)
25,CS(=O)(=O)Nc1cccc(-c2cn3ccccc3n2)c1,-6.5% (inactive)

row,SMILES,"activity change, less the hit threshold"
1,Cc1ccc(/C=N/Nc2nc(C(C)(C)C)cs2)o1,-0.3% (inactive)
2,O=C(O)CCSc1ncnc2sc(-c3ccccc3)cc12,22.1% (active)
3,COc1ccccc1C(=O)NNC(=O)C(=O)NC(C)(C)C,16.8% (active)
4,CCCCn1c(-c2csc(C(C)C)c2)n[nH]c1=S,6.8% (active)
5,CC(C)Oc1cccc(C(=O)NC(=S)N2CCN(c3ccc(C(F)(F)F)cc3[N+](=O)[O-])CC2)c1,-12.3% (inactive)
6,COc1ccc(C(=O)NNC(=O)C(=O)NC2CCCCC2)cc1,-1.7% (inactive)
7,COc1ccc(NC(=O)c2cn(-c3ccccc3)nc2-c2ccncc2)cc1,-9.7% (inactive)
8,CCCCCOCC1CC(C/C(C)=N/Nc2nc(-c3ccccc3)cs2)C(=O)O1 (stereo not given),-18.7% (inactive)
9,COc1ccc(N(CC(=O)N2CCN(Cc3ccccc3)CC2)S(C)(=O)=O)cc1OC,-16.5% (inactive)
10,CCOC(=O)Cc1csc(NC(=S)NC(=O)c2ccccc2Br)n1,9.2% (active)
11,CCn1c(=S)[nH]c2sc3c(c2c1=O)CCCCC3,97.9% (active)
12,N#Cc1ccc(-c2nc3ccc(Br)cc3c(=O)n2O)cc1,17.3% (active)
13,O=C(/C=C/c1ccccc1Cl)c1ccccc(=O)c1O,30.9% (active)
14,CCCCNC(=S)NC(=O)c1ccc([N+](=O)[O-])cc1,22.9% (active)
15,COC(=O)c1sc(NC(=S)NC(=O)c2ccccc2F)nc1C,11.7% (active)
16,O=c1[nH]c2ccccc2nc1C(F)(F)C(F)F,-16.2% (inactive)
17,CNC(=O)CSc1nnc(-c2ccco2)n1-c1ccc(C)cc1,-16.3% (inactive)
18,Cc1ccc(S(=O)(=O)N(C)C)cc1NC(=S)NC(C)CCCC(C)C (stereo not given),-25.5% (inactive)
19,Cc1cccc(Cn2c(O)c(N=NC(=S)Nc3ccccc3F)c3ccccc32)c1,-22.3% (inactive)
20,Cc1ccccc1C(=O)NNC(=O)c1cccc([N+](=O)[O-])c1,-19.8% (inactive)
21,O=c1c(-c2ccc(Cl)cc2)[n+]([O-])c2ccccc2n1O,92.9% (active)
22,CCOC(=O)c1c(NC(=O)CN2CCN(C(=O)c3ccco3)CC2)sc2c1CCCC2,17.6% (active)
23,Cc1ccc(NC(=O)COc2cccnc2[N+](=O)[O-])cc1S(=O)(=O)N1CCOCC1,-18.2% (inactive)
24,Cc1ccc(C(C)C)cc1OCC(=O)Nc1ccc(N2CCCCC2)cc1,-13.5% (inactive)
25,Oc1c(Cl)cc(CN2CCCCC2)c2cccnc12,-12.8% (inactive)
